Experimental data reported in PubChem BioAssay (Tox21).
Results filed as inconclusive are left out. Activity calls are given as the source filed them. Unless noted, calls follow the shape of the dose curve; as a rule, active = well fitted curve in the direction sought with a large enough effect in the repeat runs; inconclusive = weak or mixed curves; inactive = no such curve, though single readings can be large; an effect the other way counts as inactive or inconclusive.

Legend:
[1] = qHTS assay to identify small molecule agonists of the peroxisome proliferator-activated receptor delta (PPARd) signaling pathway - cell viability counter screen (AID 743211); also: nearly all actives have a fitted effect of over 55% in size
In short: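 PPARd-bla HEK293H cells (UAS-beta-lactamase reporter) were treated with compounds for 17 h at 37 C. Viability was then read in the same wells by CellTiter-Glo luminescence after 30 min at room temperature.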

[2] = qHTS assay to identify small molecule antagonists of the peroxisome proliferator-activated receptor delta (PPARd) signaling pathway - cell viability counter screen (AID 743213); also: nearly all actives have a fitted effect of over 50% in size
In short: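 Viability counter-screen, qHTS format: PPARd-bla HEK293H, L165041 300 nM final, 17 h compound exposure at 37 C, CellTiter-Glo luminescence after 30 min RT.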

[3] = qHTS assay to identify small molecule agonists of the farnesoid-X-receptor (FXR) signaling pathway - cell viability counter screen (AID 743218); also: nearly all actives have a fitted effect of over 45% in size
In short: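 HEK 293T FXR-bla cells; 5 h pre-incubation, 16 h compound exposure at 37 C; LiveBLAzer substrate 2 h RT, then CellTiter-Glo 30 min RT, luminescence.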

[4] = qHTS assay to identify small molecule antagonists of the farnesoid-X-receptor (FXR) signaling pathway - cell viability counter screen (AID 743221; active = well fitted cell-killing curve with a large enough effect in the repeat runs, not every such curve was filed as active; also: nearly all actives have a fitted effect of over 50% in size)
In short: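 FXR-UAS-bla HEK 293T cells were treated with test compounds plus chenodeoxycholic acid (50 uM final) for 16 h at 37 C. Cell viability in the same wells was then read as CellTiter-Glo luminescence after 30 min at room temperature.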

[5] = qHTS assay to identify small molecule agonists of the vitamin D receptor (VDR) signaling pathway - cell viability counter screen (AID 743224); also: series mostly up to about 63 µM; nearly all actives have a fitted effect of over 50% in size
In short: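 Luminescence from CellTiter-Glo, read after 30 min at room temperature, reports viability of VDR-bla cells treated with compounds for 16 h at 37C in the wells used for the beta-lactamase FRET read.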

[6] = qHTS assay to identify small molecule antagonists of the vitamin D receptor (VDR) signaling pathway - cell viability counter screen (AID 743225); also: nearly all actives have a fitted effect of over 50% in size
In short: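 VDR-bla HEK 293T cells, 4 h pre-incubation at 37C, then compound plus 1-alpha,25-dihydroxyvitamin D3 (3 nM final) for 16 h. After the beta-lactamase FRET read, CellTiter-Glo was added to the same wells; luminescence after 30 min at room temperature.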

[7] = qHTS assay to identify small molecule agonists of the NFkB signaling pathway - cell viability counter screen (AID 1159515; calls by dose curve; also: series mostly up to about 61 µM; nearly all actives have a fitted effect of over 55% in size)
In short: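 Luminescence from CellTiter-Glo (30 min, room temperature) gives viability, measured in the same wells as the beta-lactamase reporter read. Cells were NFkB-bla ME-180, 2,000 per well, treated 5 hr with compounds.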

[8] = qHTS assay to identify small molecule agonists of the endoplasmic reticulum stress response signaling pathway (AID 1159516; active = well fitted activation curve with a large enough effect in the signal ratio in the repeat runs, not every such curve was filed as active; the % refers to the signal ratio)
In short: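 Read-out is beta-lactamase cleavage of a FRET substrate (405 nm excitation; 460 and 530 nm emissions) in ESRE-bla HeLa cells after a 5 hr compound exposure at 37 C. Substrate incubation ran 2 hr at room temperature.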

[9] = qHTS assay to identify small molecule agonists of the endoplasmic reticulum stress response signaling pathway - cell viability counter screen (AID 1159517; calls by dose curve)
In short: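 Cells, HeLa ESRE-bla; density, 1,500/well; dosing, 5 hr at 37 C, 5% CO2; readout, CellTiter-Glo luminescence after 30 min RT.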

[10] = target: Nuclear receptor ROR-gamma (Homo sapiens) (UniProt P51449); test: qHTS assay to identify small molecule antagonists of the retinoid-related orphan receptor gamma (ROR-gamma) signaling pathway (AID 1159521)
In short: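 Tet-on RORγ CHO cells carrying a ROR response element–luciferase reporter were pretreated with compounds for 2 h, then induced with 1 uM (final) doxycycline hyclate for 16 h at 37 C. Antagonism was read as decreased ONE-Glo luminescence.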

[11] = qHTS assay to identify small molecule agonists of the AP-1 signaling pathway - cell viability counter screen (AID 1159525; calls by dose curve; also: nearly all actives have a fitted effect of over 55% in size)
In short: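 Luminescent ATP readout (Cell Titer Glo, 30 min RT), normalised to DMSO and tetra n-octyl ammonium bromide controls. Cells were ME-180 AP-1-bla in 0.5% dialyzed FBS Opti-MEM, with a 5 h, 37 °C compound exposure.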

[12] = qHTS assay to identify small molecule agonists of the AP-1 signaling pathway (AID 1159526; calls by dose curve)
[13] = target: Peroxisome proliferator-activated receptor delta (Homo sapiens) (UniProt Q03181); test: qHTS assay to identify small molecule agonists of the peroxisome proliferator-activated receptor delta (PPARd) signaling pathway (AID 743212; calls by dose curve)
Peroxisome proliferator-activated receptor delta (Homo sapiens), sequence (Q03181 whole entry, looked up): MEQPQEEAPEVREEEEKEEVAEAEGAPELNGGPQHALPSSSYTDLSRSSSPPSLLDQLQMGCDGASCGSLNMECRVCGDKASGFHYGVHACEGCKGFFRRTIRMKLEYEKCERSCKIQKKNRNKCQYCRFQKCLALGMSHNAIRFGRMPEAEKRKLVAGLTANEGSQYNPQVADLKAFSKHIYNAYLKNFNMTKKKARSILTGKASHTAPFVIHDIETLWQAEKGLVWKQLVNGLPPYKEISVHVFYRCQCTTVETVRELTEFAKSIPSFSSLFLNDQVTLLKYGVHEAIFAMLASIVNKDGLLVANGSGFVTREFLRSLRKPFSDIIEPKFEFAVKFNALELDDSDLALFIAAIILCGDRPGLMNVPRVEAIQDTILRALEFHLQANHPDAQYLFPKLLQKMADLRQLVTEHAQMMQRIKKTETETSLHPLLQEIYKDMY
In short: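 HEK293H UAS-bla reporter cells, human PPARd system; compounds delivered in DMSO after 5 h plating, then at 37 C. Beta-lactamase FRET read, 2 h RT substrate step.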

[14] = target: Vitamin D3 receptor (Homo sapiens) (UniProt P11473); test: qHTS assay to identify small molecule agonists of the vitamin D receptor (VDR) signaling pathway (AID 743222; calls by dose curve)
Vitamin D3 receptor (Homo sapiens), sequence (P11473 whole entry, looked up): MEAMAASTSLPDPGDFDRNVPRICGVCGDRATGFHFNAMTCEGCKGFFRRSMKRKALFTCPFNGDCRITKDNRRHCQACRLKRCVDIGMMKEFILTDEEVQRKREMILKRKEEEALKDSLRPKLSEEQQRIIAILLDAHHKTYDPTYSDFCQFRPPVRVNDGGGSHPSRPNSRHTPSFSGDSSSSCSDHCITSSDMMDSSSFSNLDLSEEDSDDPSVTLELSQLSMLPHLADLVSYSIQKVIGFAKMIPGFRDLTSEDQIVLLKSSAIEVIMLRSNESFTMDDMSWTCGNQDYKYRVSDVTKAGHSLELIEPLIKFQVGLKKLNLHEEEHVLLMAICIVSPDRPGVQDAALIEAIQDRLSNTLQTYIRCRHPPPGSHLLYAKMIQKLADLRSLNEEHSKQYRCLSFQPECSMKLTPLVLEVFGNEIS
In short: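 VDR-bla cells, 2,000/well; 4 h preincubation 37C; cpd (DMSO) 16 h; LiveBLAzer B/G substrate 2 h RT; fluorescence intensity read.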

[15] = target: Vitamin D3 receptor (Homo sapiens) (UniProt P11473); test: qHTS assay to identify small molecule antagonists of the vitamin D receptor (VDR) signaling pathway (AID 743223; active = well fitted inhibition curve with a large enough effect in the signal ratio in the repeat runs, not every such curve was filed as active; the % refers to the signal ratio)
In short: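 VDR-bla cells were plated, incubated 4 h at 37C, then given compound and 1alpha,25-dihydroxyvitamin D3 (3 nM final). After 16 h at 37C, LiveBLAzer B/G FRET substrate was added for 2 h at room temperature and fluorescence read.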

[16] = qHTS assay to identify small molecule antagonists of the retinoid-related orphan receptor gamma (ROR-gamma) signaling pathway - cell viability counter screen (AID 1159520); also: nearly all actives have a fitted effect of over 50% in size
In short: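 Cytotoxicity was read from cellular ATP (CellTiter-Glo luminescence) after 16 hr at 37 C with 1 uM doxycycline induction. The inducer was added 2 hr after compound transfer to Tet-on ROR gamma CHO cells.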

[17] = target: Retinoic acid receptor RXR-alpha (Homo sapiens) (UniProt P19793); test: qHTS assay to identify small molecule agonists of the RXR signaling pathway (AID 1159527; calls by dose curve; also: nearly all actives have a fitted effect of over 35% in size)
Retinoic acid receptor RXR-alpha (Homo sapiens), sequence (P19793 whole entry, looked up): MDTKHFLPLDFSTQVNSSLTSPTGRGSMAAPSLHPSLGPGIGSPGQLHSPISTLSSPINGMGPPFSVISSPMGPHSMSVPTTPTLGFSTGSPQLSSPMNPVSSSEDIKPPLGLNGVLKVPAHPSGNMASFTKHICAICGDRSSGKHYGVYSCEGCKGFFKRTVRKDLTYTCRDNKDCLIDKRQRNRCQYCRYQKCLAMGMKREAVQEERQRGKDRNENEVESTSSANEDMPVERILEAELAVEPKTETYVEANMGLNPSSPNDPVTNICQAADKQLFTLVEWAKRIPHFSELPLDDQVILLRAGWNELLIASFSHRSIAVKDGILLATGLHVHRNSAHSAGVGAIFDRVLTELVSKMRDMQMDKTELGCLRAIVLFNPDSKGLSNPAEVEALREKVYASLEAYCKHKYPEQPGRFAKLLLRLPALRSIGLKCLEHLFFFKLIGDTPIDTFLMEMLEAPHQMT
In short: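 GeneBLAzer RXR-alpha-UAS-bla HEK 293T cells in medium with 2% charcoal-stripped FBS, pre-incubated 5 hr at 37 C, then exposed to compounds 16 hr. Beta-lactamase reporter read by FRET substrate, 2 hr room temperature, 460/530 nm emission.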

[18] = target: Peroxisome proliferator-activated receptor delta (Homo sapiens) (UniProt Q03181); test: qHTS assay to identify small molecule antagonists of the peroxisome proliferator-activated receptor delta (PPARd) signaling pathway (AID 743215; active = well fitted inhibition curve with a large enough effect in the signal ratio in the repeat runs, not every such curve was filed as active; the % refers to the signal ratio;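 also: cells stimulated with agonist L165041 at 300 nM final during compound exposure; series mostly up to about 62 µM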)
In short: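 Read-out is beta-lactamase FRET fluorescence, measured 2 h after substrate addition at room temperature. Beforehand, UAS-bla HEK293H cells carrying the PPARd reporter were exposed to compounds with L165041 at 300 nM final for 17 h at 37 C.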

[19] = target: Bile acid receptor (Homo sapiens) (UniProt Q96RI1); test: qHTS assay to identify small molecule antagonists of the farnesoid-X-receptor (FXR) signaling pathway (AID 743217; active = well fitted inhibition curve with a large enough effect in the signal ratio in the repeat runs, not every such curve was filed as active; the % refers to the signal ratio)
Bile acid receptor (Homo sapiens), sequence (Q96RI1 whole entry, looked up): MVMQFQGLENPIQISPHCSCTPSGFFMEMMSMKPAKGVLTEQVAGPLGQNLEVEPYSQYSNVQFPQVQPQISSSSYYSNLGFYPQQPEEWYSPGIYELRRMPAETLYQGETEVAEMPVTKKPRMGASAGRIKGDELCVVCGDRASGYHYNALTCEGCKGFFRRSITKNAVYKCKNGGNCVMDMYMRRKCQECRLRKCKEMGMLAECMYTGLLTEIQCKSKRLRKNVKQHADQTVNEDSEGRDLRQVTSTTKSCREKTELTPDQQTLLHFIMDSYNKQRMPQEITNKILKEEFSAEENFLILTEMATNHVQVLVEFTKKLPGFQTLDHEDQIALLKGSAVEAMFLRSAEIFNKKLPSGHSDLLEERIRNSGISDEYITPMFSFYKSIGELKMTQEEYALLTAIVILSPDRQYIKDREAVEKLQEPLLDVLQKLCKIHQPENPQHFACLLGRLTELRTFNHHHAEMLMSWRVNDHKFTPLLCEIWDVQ
In short: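 HEK 293T FXR-UAS-bla, 5000 cells/well; compound + CDCA 50 uM final; 16 h, 37 °C; B/G FRET substrate 2 h RT; fluorescence.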

[20] = target: Bile acid receptor (Homo sapiens) (UniProt Q96RI1); test: qHTS assay to identify small molecule agonists of the farnesoid-X-receptor (FXR) signaling pathway (AID 743220; active = well fitted activation curve with a large enough effect in the signal ratio in the repeat runs, not every such curve was filed as active; the % refers to the signal ratio)
In short: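 Beta-lactamase reporter under UAS control in GeneBLAzer FXR HEK 293T cells (5000/well) measured with LiveBLAzer FRET substrate after 2 h at room temperature. Compound exposure lasted 16 h at 37C.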

Measured: Potency

O=C(c1ccccc1)c1ccc2n1CCC2C(=O)O (configuration not stated)
not listed: [13] | [14] | [15] | [16] | [17] | [18] | [19] | [20]
inactive: all other assays above

Cc1ccc(O)c([C@H](CCN(C(C)C)C(C)C)c2ccccc2)c1
inactive: [13] | [3] | [4] | [14] | [15] | [7] | [8] | [9] | [16] | [10] | [17]

CNS(=O)(=O)Cc1ccc2[nH]cc(CCN(C)C)c2c1
not listed: [5] | [11] | [12] | [15]
inactive: all other assays above

CC(=O)NCCCS(=O)(=O)O
not listed: [4] | [11] | [14] | [15] | [17]
inactive: all other assays above

CC(C)(C)c1cc(CCC(=O)OCC(COC(=O)CCc2cc(C(C)(C)C)c(O)c(C(C)(C)C)c2)(COC(=O)CCc2cc(C(C)(C)C)c(O)c(C(C)(C)C)c2)COC(=O)CCc2cc(C(C)(C)C)c(O)c(C(C)(C)C)c2)cc(C(C)(C)C)c1O
not listed: [6] | [11] | [17]
inactive: all other assays above

CC(=O)O[C@H]1C[C@@H]2CC[C@@H]3[C@H](CC[C@@]4(C)[C@H]3C[C@H]([N+]3(C)CCCCC3)[C@@H]4OC(C)=O)[C@@]2(C)C[C@@H]1N1CCCCC1
not listed: [12] | [14] | [15] | [16]
inactive: all other assays above

C[Si](C)O[Si](C)(C)O[Si](C)(C)O[Si](C)C
not listed: [4] | [13] | [16] | [17] | [18] | [19] | [20]
inactive: all other assays above

SC1CCCC1
inactive: [1] | [2] | [3] | [5] | [6] | [7] | [8] | [9] | [10] | [11] | [12]

C=CCCCCCC
inactive: [1] | [2] | [19] | [3] | [20] | [6] | [7] | [8] | [9] | [16] | [10]
